Screening data as filed in PubChem BioAssay.
D3 ag: D3 dopamine receptor (human) agonism; P35462; D3R DiscoveRx beta-arrestin cells, luminescence, 90 min; max activation, %; 0.58% of 410,000 active; AID 652048; in the data active = max activation above about 30%
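Agonist mode: compounds and dopamine controls were applied to plated cells for 90 min at 37 degrees C after an overnight attachment at 1500 cells/well. Luminescent read-out followed 30 - 60 minutes at room temperature with DiscoveRx detection reagent.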
D1 potentiator: human D1 dopamine receptor positive modulation | HEK293 TREx D1 cells, calcium flux, dopamine EC20 potentiation | potentiation, % at 10 µM | 0.036% of 360,000 active; in the data active = potentiation above about 30%
Target sequence (P21728 whole entry, looked up): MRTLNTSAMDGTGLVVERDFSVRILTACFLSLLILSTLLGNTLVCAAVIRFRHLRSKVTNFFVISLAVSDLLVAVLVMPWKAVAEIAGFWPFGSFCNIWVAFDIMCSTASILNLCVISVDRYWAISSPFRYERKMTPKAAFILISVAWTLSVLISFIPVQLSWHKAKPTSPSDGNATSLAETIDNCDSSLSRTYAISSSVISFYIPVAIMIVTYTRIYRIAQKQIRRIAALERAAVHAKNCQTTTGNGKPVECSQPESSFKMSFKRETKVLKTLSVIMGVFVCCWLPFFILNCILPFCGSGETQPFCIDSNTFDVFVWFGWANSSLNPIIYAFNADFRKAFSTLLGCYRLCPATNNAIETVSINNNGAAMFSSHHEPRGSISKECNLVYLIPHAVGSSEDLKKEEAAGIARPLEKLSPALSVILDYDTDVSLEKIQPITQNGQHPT
D1 agonist: human D1 receptor agonism. P21728. HEK293 T-REx D1 cells, calcium flux, agonist mode. activation, % at 2 µM. 1% of 360,000 active; in the data active = activation above about 30%
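Tetracycline-induced HEK293 TREx D1 cells, force-coupled to calcium signalling, were dye-loaded with a no-wash calcium kit. Compound was pin-added after a 10 s baseline. Fluorescence was read kinetically at 1 cycle/s for 180 s, with calcium rises flagged as agonism.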
DRD3 antagonist: blocks the human D3 dopamine receptor; P35462; D3R cells, DiscoveRx beta-arrestin luminescence, antagonist mode; stronger effect = lower value; max response, negative = inhibition, %; 2.5% of 360,000 active; AID 652054; in the data active = max response below about -50%
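Cells expressing the human receptor were seeded at 1500 cells/well, incubated overnight at 37 degrees C in 5% CO2, then exposed to library compounds with dopamine controls for 90 minutes at 37 degrees C before luminescent detection.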
D1 antag: antagonists of human D1 dopamine receptor; P21728; HEK293 TREx D1 cells, calcium flux, dopamine EC80; stronger effect = lower value; activity change, negative = inhibition, % at 10 µM; 3.2% of 360,000 active; in the data active = activity change below about -30%
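Using tetracycline-induced force-coupled D1 Hek293 cells and a calcium dye, signals were followed for 180 s after compound, then for 180 s after EC80 dopamine, to detect inhibitors.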
Hits are given with their value; ! = a repeat was not active. This is a sample that favours compounds with a hit; in the whole collection about 6% have one here.

For Cc1cc(C(F)(F)F)c2c(C)nn(-c3ccccc3)c2n1 the results were D3 ag inactive and DRD3 antagonist inactive.
`Cc1cc(C(=O)CS(=O)(=O)c2ccc(F)cc2)cc(C)c1O` gave D3 ag inactive, D1 potentiator inactive, D1 agonist inactive, DRD3 antagonist inactive and D1 antag inactive.
For COc1cc(C=CC(=O)OCC=Cc2ccc3c(c2)OCO3)cc(OC)c1OC the results were D3 ag inactive and DRD3 antagonist inactive.
O=C(c1cnn(-c2ccccc2)c1)c1ccc2ccccc2c1O was read as D3 ag inactive, D1 potentiator inactive, D1 agonist inactive, DRD3 antagonist inactive and D1 antag -31.9.
For COc1ccc(S(=O)(=O)Cc2ccc(C(=O)NCCc3ccc(S(N)(=O)=O)cc3)o2)cc1 the results were D3 ag inactive, D1 potentiator inactive, D1 agonist inactive, DRD3 antagonist inactive and D1 antag -35.
`Cc1cc2nc3c(=O)[nH]c(=S)[nH]c3nc2cc1NC(=O)C(F)(F)F` gave D3 ag inactive, D1 potentiator inactive, D1 agonist 64.0, DRD3 antagonist inactive and D1 antag inactive.
Screening CCC(C)NC(=O)CN1C(=O)NC2(CCc3ccccc3C2)C1=O (centres undefined) returned D3 ag inactive, D1 potentiator inactive, D1 agonist inactive, DRD3 antagonist inactive and D1 antag inactive.
CCOc1ccc(NC(=O)c2ccccc2OC)cc1 was read as D3 ag inactive, D1 potentiator 41, D1 agonist inactive, DRD3 antagonist inactive and D1 antag inactive.
Screening C/C(=N/NC(=O)c1ccc(Br)o1)C(C)C returned D3 ag inactive, D1 potentiator inactive, D1 agonist inactive, DRD3 antagonist inactive and D1 antag inactive.
Screening Cc1ccc2c(NCc3ccco3)nc(NC(C)C)nc2c1 returned D3 ag inactive and DRD3 antagonist inactive.
`CC(C)c1ccc(OCC(=O)N2CCN(C(=O)c3ccco3)CC2)cc1` gave D3 ag inactive, D1 potentiator inactive, D1 agonist inactive, DRD3 antagonist inactive and D1 antag inactive.
For Cn1c(NCC2CCCCC2)nc2cc(-c3ccsc3)sc2c1=O the results were D3 ag inactive and DRD3 antagonist -50.5.
For COc1cc(C[C@@H]2C(=O)OC[C@H]2Cc2ccc(OC)c(OC)c2)ccc1O the results were D3 ag inactive, D1 potentiator inactive, D1 agonist inactive, DRD3 antagonist inactive and D1 antag inactive.
`CC(=O)c1ccc(N2CCN(C(=O)Nc3cccc(F)c3)CC2)cc1` gave D3 ag inactive, D1 potentiator inactive, D1 agonist inactive, DRD3 antagonist inactive and D1 antag -35!.
Cc1cc(C(=O)NC2CCCc3c2cnn3-c2ccc(C(C)(C)C)cc2)nn1C (centres undefined) was read as D3 ag inactive, D1 potentiator inactive, D1 agonist inactive, DRD3 antagonist inactive and D1 antag -35.
Screening O=C(CSc1nc2c([nH]c3ccccc32)c(=O)n1-c1ccccc1)Nc1ccc2c(c1)OCCO2 returned D3 ag inactive, D1 potentiator inactive, D1 agonist inactive and D1 antag inactive.
COc1cc(OC)cc(C(=O)NC(=S)Nc2ccc(N3CCCC3)cc2)c1 was read as D3 ag inactive, D1 potentiator inactive, D1 agonist inactive, DRD3 antagonist inactive and D1 antag -35.
`Cc1ccccc1C(=O)Oc1c(Sc2ccccc2)c(C)nn1C(C)(C)C` gave D3 ag inactive, D1 potentiator inactive, D1 agonist inactive and D1 antag inactive.
`CC(C)(O)C#Cc1ccc(CN2CCCC(CNC(=O)c3ccco3)C2)cc1` (centres undefined) gave D3 ag inactive, D1 potentiator inactive, D1 agonist inactive, DRD3 antagonist inactive and D1 antag inactive.
`COc1cc(N2C(=O)C=CC2=O)ccc1N1C(=O)C=CC1=O` gave D3 ag inactive and DRD3 antagonist -68.
`Cc1csc2c(NC3CCN(Cc4ccccc4)CC3)ncnc12` gave D3 ag inactive, D1 potentiator inactive, D1 agonist inactive, DRD3 antagonist -81.3 and D1 antag -36.8.
`Cc1ccc(/C=N\NC(=O)c2csnn2)cc1` gave D3 ag inactive, D1 potentiator inactive, D1 agonist inactive, DRD3 antagonist -53 and D1 antag inactive.
Screening S=C(NCCCN1CCOCC1)N1CCN(c2nc(-c3ccc(Cl)cc3)cs2)CC1 returned D3 ag inactive, D1 potentiator inactive, D1 agonist inactive, DRD3 antagonist inactive and D1 antag -55.
`Cc1cccc(Cn2c(=O)n(CCc3ccccc3)c(=O)c3sc4ccccc4c32)c1` gave D3 ag inactive, D1 potentiator inactive, D1 agonist inactive and D1 antag inactive.
Screening COCCNC(=O)C1(C)CCCN(CCSc2ccccc2)C1 (centres undefined) returned D3 ag inactive and DRD3 antagonist inactive.
For Cc1ccc(CN2CCN(Cc3cccc(-n4cccn4)c3)CC2CCO)cc1 (centres undefined) the results were D3 ag inactive, D1 potentiator inactive, D1 agonist inactive, DRD3 antagonist -52.9 and D1 antag inactive.
`Cc1ccc([C@H]2C[C@H](n3cc(C4CC4)nn3)[C@@H](O)CN2CC2CCCCC2)cc1` gave D3 ag inactive and DRD3 antagonist inactive.
CC(=O)c1cccc(NC(=O)COC(=O)c2ccc3c(c2)OCO3)c1 was read as D3 ag inactive, D1 agonist inactive, DRD3 antagonist inactive and D1 antag -31.2.
O=C(Oc1cc(-c2ccccc2)no1)c1ccc(F)cc1 was read as D3 ag inactive, D1 potentiator inactive, D1 agonist inactive, DRD3 antagonist inactive and D1 antag -47.
For CC(C)(C)CNC(=O)C1(C)CCN1C(=O)C1(c2ccccc2)CC1 (centres undefined) the results were D3 ag inactive and DRD3 antagonist inactive.
CCCN1C(=O)C(NC(=O)c2ccccc2OC)(C(F)(F)F)C(C(=O)OC)=C1C (centres undefined) was read as D3 ag inactive, D1 potentiator inactive, D1 agonist inactive and D1 antag inactive.
